Test results taken from PubChem BioAssay AID1159580 (chemical genetic matrix, 2015).
Out of some 5,500 compounds screened, about 2,000 (36%) were called active. Another 18% or so got no clear call; they are omitted. Rule as the data show it: active = normalized growth mostly below about 0.91 (no sharp cut-off); inconclusive = no clear call, values can overlap the other calls; inactive = mostly above about 0.92. This is one part of the list.

Assay: chemical genetic growth profiling, strain panel (AID 1159580);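 also: tested at 20 µM; growth read once vehicle control cultures reached saturation at 30 °C; 1 = growth at the plate median or of vehicle wells; lower values mean less growth of the strain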
Conditions: S. cerevisiae deletion strains, growth OD

Measured: normalized growth

CCCCC/C=C/CCC(=O)N[C@H]1[C@H](Oc2c3cc4cc2Oc2ccc(cc2Cl)[C@@H](O[C@@H]2O[C@H](CO)[C@@H](O)[C@H](O)[C@H]2NC(C)=O)[C@@H]2NC(=O)[C@H](NC(=O)[C@@H]4NC(=O)[C@H]4NC(=O)C(Cc5ccc(c(Cl)c5)O3)NC(=O)[C@H](N)c3ccc(O)c(c3)Oc3cc(O)cc4c3)c3ccc(O)c(c3)-c3c(OC4O[C@H](CO)[C@@H](O)[C@H](O)[C@@H]4O)cc(O)cc3[C@@H](C(=O)O)NC2=O)O[C@H](CO)[C@@H](O)[C@@H]1O (stereo not given in full)
inactive: locus YAL021C, strain ccr4, stronger effect = lower value 1 | locus YAL026C, strain drs2, stronger effect = lower value 1 | locus YAL030W, strain snc1, stronger effect = lower value 0.995 | locus YBL061C, strain skt5, stronger effect = lower value 0.987 | locus YBR009C, strain hhf1, stronger effect = lower value 0.996 | locus YBR023C, strain chs3, stronger effect = lower value 0.998 | locus YBR171W, strain sec66, stronger effect = lower value 1 | locus YBR231C, strain swc5, stronger effect = lower value 0.991 | locus YBR279W, strain paf1, stronger effect = lower value 0.997 | locus YCL011C, strain gbp2, stronger effect = lower value 1.01 | locus YCL016C, strain dcc1, stronger effect = lower value 0.995 | locus YCL061C, strain MRC1, stronger effect = lower value 0.999 | locus YCL069W, strain vba3, stronger effect = lower value 0.996 | locus YCR088W, strain abp1, stronger effect = lower value 1.01 | locus YDL005C, strain med2, stronger effect = lower value 0.995 | locus YDL040C, strain nat1, stronger effect = lower value 1 | locus YDR001C, strain nth1, stronger effect = lower value 1 | locus YDR069C, strain doa4, stronger effect = lower value 1 | locus YDR137W, strain rgp1, stronger effect = lower value 1.01 | locus YDR159W, strain sac3, stronger effect = lower value 0.977 | locus YDR195W, strain ref2 0.918 | locus YDR297W, strain sur2, stronger effect = lower value 0.998 | locus YDR334W, strain swr1, stronger effect = lower value 1.01 | locus YDR335W, strain msn5, stronger effect = lower value 0.998 | locus YDR392W, strain spt3, stronger effect = lower value 0.967 | locus YEL003W, strain gim4, stronger effect = lower value 0.989 | locus YEL037C, strain rad23, stronger effect = lower value 1.05 | locus YEL061C, strain CIN8 (second series), stronger effect = lower value 0.999 | locus YER015W, strain faa2, stronger effect = lower value 0.999 | locus YER016W, strain bim1, stronger effect = lower value 1.01 | locus YER111C, strain swi4, stronger effect = lower value 0.987 | locus YER155C, strain BEM2 (second series), stronger effect = lower value 1.01 | locus YFR010W, strain ubp6, stronger effect = lower value 1.03 | locus YGL167C, strain pmr1, stronger effect = lower value 0.993 | locus YGL173C, strain kem1, stronger effect = lower value 0.994 | locus YGL227W, strain vid30, stronger effect = lower value 1 | locus YGL240W, strain doc1, stronger effect = lower value 0.973 | locus YGL253W, strain hxk2, stronger effect = lower value 1 | locus YHR013C, strain ard1, stronger effect = lower value 0.981 | locus YHR027C, strain rpn1, stronger effect = lower value 1 | locus YHR030C, strain SLT2, stronger effect = lower value 0.964 | locus YHR079C, strain IRE1, stronger effect = lower value 0.956 | locus YHR142W, strain chs7, stronger effect = lower value 1.03 | locus YJL092W, strain hpr5, stronger effect = lower value 1 | locus YJL095W, strain BCK1 (second series), stronger effect = lower value 1 | locus YJL095W, strain BCK1, stronger effect = lower value 0.956 | locus YJL115W, strain asf1, stronger effect = lower value 0.996 | locus YJL129C, strain trk1, stronger effect = lower value 1 | locus YJL154C, strain vps35, stronger effect = lower value 1.01 | locus YJL164C, strain tpk1, stronger effect = lower value 1.01 | locus YJL166W, strain qcr8, stronger effect = lower value 0.993 | locus YJL187C, strain SWE1, stronger effect = lower value 1 | locus YJR066W, strain TOR1, stronger effect = lower value 0.935 | locus YKL160W, strain elf1, stronger effect = lower value 0.995 | locus YKR026C, strain gcn3, stronger effect = lower value 0.99 | locus YKR091W, strain srl3, stronger effect = lower value 0.996 | locus YLL001W, strain dnm1, stronger effect = lower value 1.02 | locus YLL026W, stronger effect = lower value 0.996 | locus YLL041C, strain sdh2, stronger effect = lower value 1 | locus YLR027C, strain aat2, stronger effect = lower value 1.01 | locus YLR113W, strain HOG1, stronger effect = lower value 0.942 | locus YLR221C, strain rsa3, stronger effect = lower value 1.01 | locus YLR258W, strain gsy2, stronger effect = lower value 1.01 | locus YLR262C, strain YPT6 (second series), stronger effect = lower value 1.01 | locus YLR320W, strain mms22, stronger effect = lower value 0.988 | locus YLR342W, strain FKS1, stronger effect = lower value 0.988 | locus YLR357W, strain rsc2, stronger effect = lower value 1 | locus YLR370C, strain arc18, stronger effect = lower value 1 | locus YLR384C, strain iki3, stronger effect = lower value 1 | locus YML120C, strain ndi1, stronger effect = lower value 1.01 | locus YMR058W, strain fet3, stronger effect = lower value 1 | locus YMR125W, strain sto1, stronger effect = lower value 1.01 | locus YMR129W, stronger effect = lower value 0.998 | locus YMR205C, strain PFK2, stronger effect = lower value 0.993 | locus YMR231W, strain pep5, stronger effect = lower value 0.991 | locus YNL071W, strain lat1, stronger effect = lower value 1 | locus YNL183C, strain NPR1, stronger effect = lower value 0.936 | locus YNL209W, strain ssb2, stronger effect = lower value 1 | locus YNL248C, strain rpa49, stronger effect = lower value 1.01 | locus YNL322C, strain KRE1 (second series), stronger effect = lower value 0.991 | locus YNR049C, strain mso1, stronger effect = lower value 1.01 | locus YOR001W, strain rrp6, stronger effect = lower value 1.01 | locus YOR070C, strain gyp1, stronger effect = lower value 1.02 | locus YOR080W, strain dia2, stronger effect = lower value 0.98 | locus YOR083W, strain WHI5, stronger effect = lower value 1 | locus YOR106W, strain vam3, stronger effect = lower value 1.02 | locus YOR231W, strain MKK1, stronger effect = lower value 0.961 | locus YOR265W, strain rbl2, stronger effect = lower value 1 | locus YOR270C, strain vph1, stronger effect = lower value 0.993 | locus YOR290C, strain snf2, stronger effect = lower value 1.01 | locus YPL051W, strain arl3, stronger effect = lower value 1.01 | locus YPL078C, strain atp4, stronger effect = lower value 0.999 | locus YPL106C, strain sse1, stronger effect = lower value 0.971 | locus YPL240C, strain hsp82, stronger effect = lower value 0.999 | locus YPL256C, strain CLN2, stronger effect = lower value 0.946
